Screening results deposited in PubChem by The Scripps Research Institute Molecular Screening Center.
The list is not random: actives were taken first. Their share in the collection is about 1.2%.
GALR2 antag = GALR2 (human) receptor antagonism. O43603. GALR2-expressing cells, antagonist mode. inhibition, % at 4 µM. 140,000 tested, 0.39% active;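 further: cells stimulated with galanin 1-16 at roughly its EC80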
GALR2 ag = GALR2 (human) receptor agonism; 140,000 tested, 0.48% active; activation, % (test concentration not listed); O43603; GALR2-expressing cells, agonist activation read-out; AID 803; in the data active means activation above about 5%, passing the limit was not always enough
S1P2 blocker = blocks the human S1P2 receptor | 97,000 tested, 0.21% active | O95136 | cell-based S1P2 antagonist assay, inhibition at 5 uM | inhibition, % at 5 µM; in the data active means inhibition above about 45%;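 further: CRE beta-lactamase reporter cells expressing human S1P2 stimulated with S1P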
Target sequence (O95136 whole entry, looked up): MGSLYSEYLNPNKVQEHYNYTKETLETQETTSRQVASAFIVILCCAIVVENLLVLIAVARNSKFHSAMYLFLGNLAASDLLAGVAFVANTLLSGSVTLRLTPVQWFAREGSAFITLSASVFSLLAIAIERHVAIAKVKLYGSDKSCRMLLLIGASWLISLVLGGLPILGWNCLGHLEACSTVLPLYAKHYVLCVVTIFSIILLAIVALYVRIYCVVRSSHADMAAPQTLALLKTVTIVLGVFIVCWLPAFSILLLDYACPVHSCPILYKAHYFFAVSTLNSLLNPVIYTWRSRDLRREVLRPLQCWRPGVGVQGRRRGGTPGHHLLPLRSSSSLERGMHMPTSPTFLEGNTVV
S1P2 ag = activates the human S1P2 receptor; 97,000 tested, 0.46% active; O95136; activation, % at 4.5 µM; AID 729; S1P2-expressing cell line, agonist reporter read-out; in the data active means activation above about 16%
GALR2 ant conf = confirmation of human galanin receptor 2 (GALR2) antagonists. shares compounds with GALR2 antag. GALR2-expressing cells, antagonist mode, inhibition. inhibition, % at 4 µM. 480 tested, 60% active;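 further: cells stimulated with galanin at about its EC80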
BLA inh counter = counter-screen for GALR2 antagonists: beta-lactamase reporter inhibitors; shares compounds with GALR2 antag; CHO NFAT-BLA reporter, beta-lactamase FRET, thapsigargin-stimulated; inhibition, % at 4.2 µM; AID 867; 480 tested, 36% active;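 active means inhibition above the mean inhibition across tested compounds plus 3 SD, cut at about 27% in these data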
Numbers stand for hits; - = inactive; . = no result shown; ! = repeats disagree. Unless noted, no stated cut-off is given here; in the data, active means inhibition above about 27%; inactive means the rest.

SMILES	GALR2 antag	GALR2 ag	S1P2 blocker	S1P2 ag	GALR2 ant conf	BLA inh counter
CC(Cc1cccs1)NC(=O)Nc1cccc(Cl)c1 (configuration not stated)	-	-	-	-	.	.
C#CC(=O)N(c1cccc(OC)c1)C(C(=O)NC1CCCC1)c1cccs1 (configuration not stated)	62.4	-	-	-	71.7	57.5
Cc1cc(SCC(=O)c2cccs2)n2nc(C)c(-c3ccccc3)c2n1	-	-	.	.	.	.
CCn1c(=O)c(C(=O)Nn2c(C)nc3ccccc3c2=O)c(O)c2ccccc21	-	-	.	.	.	.
O=C(/C=C/c1ccccc1)Nc1ncn[nH]1	29.9	-	-	-	37.3	-
Cc1nn(C)c(C)c1N1C(=O)c2cccc3c(Br)ccc(c23)C1=O	29.1	-	-	-	30.3	-
OCCCc1nc2n(n1)C(c1ccccc1Cl)C=C(c1cccs1)N2 (configuration not stated)	28.0	-	-	-	-	-
Cc1cc(C(=O)CN2C(=O)NC3(CCCc4ccccc43)C2=O)c(C)n1Cc1ccccc1 (configuration not stated)	-	-	-	-	.	.
CC(C)CC(COCc1ccc(F)cc1)N1CCN(C(=O)c2cccc(C(F)(F)F)c2)CCC1=O (configuration not stated)	-	-	.	.	.	.
Cc1ccc(N(NC(=O)C(O)(c2ccccc2)c2ccccc2)C(=O)CCl)cc1	48.0	-	.	.	37.3	55.6
COc1ccc(C(=O)NC(NC(=O)c2ccc(OC)c(OC)c2)c2ccccc2F)cc1OC	-	-	.	.	.	.
COc1ccccc1S(=O)Cc1ccc(C(=O)NCCc2ccc(Cl)cc2)o1 (configuration not stated)	-	-	-	-	.	.
O=C(Nc1nncs1)c1cccnc1Cl	-	-	.	.	.	.
CC(C)CC(c1nnnn1CCc1ccccc1)N1CCC(C(N)=O)CC1 (configuration not stated)	-	-	-	-	.	.
CC(C)(C)C(=O)/C(=C\c1ccc([N+](=O)[O-])cc1)n1cncn1	55.9	-	66.2	-	72.6	56.8
CC(CC(=O)NCC1CCCO1)c1ccccc1 (configuration not stated)	-	-	.	.	.	.
Cn1c(-c2c(N)n(-c3ccccc3)c3nc4ccccc4nc23)nc2ccccc21	33.1	-	.	.	34.5	47.3
Cc1ccccc1-c1nc2ccccc2[nH]1	-	-	-	-	.	.
O=C1C=CC(=O)N1CCCCCCN1C(=O)C=CC1=O	86.2	-	.	.	78.1	95.3
Cc1oc(-c2ccc(Cl)cc2)nc1CN1CCCC(C(=O)N2CCN(C(=O)c3ccco3)CC2)C1 (configuration not stated)	-	-	-	-	.	.
Cc1ccccc1Oc1cc(-n2ncc(Cl)c(Cl)c2=O)ncn1	81.7	-	.	.	97.4	103.3
COc1ccc(/C=C/C(=O)Nc2ccc(OC)nc2)cc1	-	-	.	.	.	.
COC(=O)c1cccc(S(=O)(=O)N2CCN(c3nc4ccccc4s3)CC2)c1	-	-	-	-	.	.
COc1ccc(-c2nc3n(n2)C(c2ccccc2Cl)C(C(N)=O)=C(C)N3)cc1 (configuration not stated)	-	-	-	-	.	.
CC(=O)c1c(C)[nH]c(C(=O)OCCCCN2C(=O)c3ccccc3C2=O)c1C	32.2	-	63.1	-	38.7	-
SMILES	GALR2 antag	GALR2 ag	S1P2 blocker	S1P2 ag	GALR2 ant conf	BLA inh counter
O=C(CCl)N1N=C(c2ccco2)CC1c1cccs1 (configuration not stated)	28.6	-	.	.	33.1	-
COc1ccc(OCCNc2cc(Cl)ccc2[N+](=O)[O-])cc1	71	-	-	-	-	-
COc1ccc(S(=O)(=O)N(CC(=O)NCC2CCCO2)c2ccccc2)cc1OC (configuration not stated)	-	-	-	-	.	.
CCc1c(C)nc2ncnn2c1NCCc1ccc(OC)cc1	32	-	-	-	35	-
Cc1cccc(NC2=Nc3ccccc3N3C2=Nc2c(c(C)nn2-c2ccccc2)C3c2ccc(O)c(O)c2)c1 (configuration not stated)	45	-	80	-	44	68
CC(C)c1onc(C(=O)NCc2ccccc2)c1[N+](=O)[O-]	-	-	.	.	.	.
Cc1nn(C)c(C)c1N1C(=O)c2cccc3c(N)ccc(c23)C1=O	31.7	-	.	.	-	-
Cc1ccc(NC(=O)CN(C)C(=O)Cn2ncc(Cl)c(Cl)c2=O)cc1	60.1	-	.	.	83.3	32.5
COc1ccc(NC(=O)/C(Cl)=C(/Cl)S(=O)Cc2ccccc2)cn1 (configuration not stated)	104.9	-	100.8	-	101.5	105.7
O=[N+]([O-])c1cccc(C=Nc2cc3c(cc2Br)OCCO3)c1	-	-	.	.	.	.
CCN(CC)c1ccc(/C=C(/C#N)c2nc3ccc(C)cc3[nH]2)c(OC(C)C)c1	33.6	-	-	-	29.6	36.9
CCOc1ccc(-c2nc(-c3ccncc3)no2)cc1OCC	-	-	-	-	.	.
O=C(CCCn1c(=S)[nH]c2cc3c(cc2c1=O)OCO3)N1CCc2ccccc2C1	27.8	-	-	-	-	-
CCOC(=O)N1CCC(NC(=O)CCC(=O)N2CC(C)Oc3ccc(Cl)cc32)CC1 (configuration not stated)	-	-	-	-	.	.
CN(C)c1ccc(C(=O)c2ccc(N(C)C)c3ccccc23)cc1	30	-	-	-	33	64
CCOC(=O)N1CCC(NC(=O)c2ccc(CS(=O)(=O)c3ccccc3C)o2)CC1	-	-	-	-	.	.
N#CC(C#N)=C1C=CC=CN1/C(=C\c1ccco1)C(=O)c1ccc(-c2ccccc2)cc1	28.2	-	.	.	40.9	33.3
CN(C)CCCn1c(SCC(=O)N2c3ccccc3Sc3ccccc32)nc2ccccc2c1=O	-	-	.	.	.	.
NC(=O)C1CCN(C2=C(Cl)C(=O)c3ccccc3C2=O)CC1	34.2	-	-	-	49.8	36.5
O=C(CCc1ccccc1)Nc1ncn[nH]1	-	-	-	-	.	.
COc1ccc(CS(=O)(=O)/C(Cl)=C(/Cl)C(=O)Nc2ccc(OC)nc2)cc1	92.5	-	94.7	-	91.8	91.9
Cc1c(/C=N/n2cnnc2)c2ccccc2n1CCOc1ccc(Cl)cc1	-	-	-	-	.	.
CC1CN(C2CCN(C(=O)c3ccccc3Cl)CC2)CC(C)O1 (configuration not stated)	-	-	-	-	.	.
COc1ccc(NC2=Nc3cccc4cccc2c34)cc1	27.3	-	.	.	-	-
O=C(/C=C/c1ccco1)Nc1sc2c(c1C(=O)O)CCC2	-	-	-	-	.	.
SMILES	GALR2 antag	GALR2 ag	S1P2 blocker	S1P2 ag	GALR2 ant conf	BLA inh counter
Cc1ccc(S(=O)(=O)/C(C#N)=C/c2c(N3CC(C)OC(C)C3)nc3c(C)cccn3c2=O)cc1 (configuration not stated)	-	-	-	-	.	.
COc1cccc(C2=CC(c3ccc(N(C)C)cc3)n3ncnc3N2)c1 (configuration not stated)	-	-	-	-	.	.
Cc1ccc2nsnc2c1NC(=O)c1ccc2c(c1)OCCO2	37.6	-	-	-	-	-
Cc1nc(NCc2ccco2)c2c(C)c(C)sc2n1	-	-	-	-	.	.
CCOC(=O)c1cnn(-c2nc3c(C)cccc3s2)c1C	31.8	-	-	-	-	-
CCC(C)n1c(=N)c(C#N)cc2c(=O)n3ccccc3nc21 (configuration not stated)	-	-	-	-	.	.
Cc1sc(NC(=S)NC(=O)CCc2ccccc2)c(C(N)=O)c1C	32.6	-	.	.	28.1	36.2
COc1ccccc1C(=O)N1CCN(c2cccc(Cl)c2)CC1	-	-	-	-	.	.
CCCCNS(=O)(=O)c1ccc(S(=O)(=O)NCc2ccncc2)cc1	27	-	-	-	-	-
CN(C(=O)COc1ccccc1C(=O)NCCOc1ccccc1)c1ccccc1	29	-	.	.	43	-
O=C(OCn1ncc(Br)c(Br)c1=O)c1c(F)cccc1F	96.5	-	69.0	-	94.2	98.4
